NR3A LBD binder – binders of NR3A ligand-binding domain, primary screen, biophysical, differential scanning fluorimetry, uHTS | Glutamate receptor ionotropic, NMDA 3A (GRIN3A) ligand-binding domain | NR3A LBD differential scanning fluorimetry, Tm shift; 0% = protein alone, 100% = glycine-bound protein | Tm shift relative to glycine control, % at 25 µM | 340,000 compounds, 2.5% hits;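 active = melting temperature shift of at least 10% of the positive control shift, at one fixed dose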
Mdm2 MdmX PPI – inhibitors of human Mdm2-MdmX association, primary screen, cell-based, luminescence, split luciferase, SaOS-2, uHTS | Protein Mdm4 (Homo sapiens) + E3 ubiquitin-protein ligase Mdm2 (Homo sapiens), … | SaOS-2 split-luciferase Mdm2/MdmX complementation | inhibition, % at 8 µM | 330,000 compounds, 3% hits | AID 485346, 2010;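 active = inhibition of at least 50% at 8 µM in the primary screen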
Target sequence (O15151 whole entry, looked up): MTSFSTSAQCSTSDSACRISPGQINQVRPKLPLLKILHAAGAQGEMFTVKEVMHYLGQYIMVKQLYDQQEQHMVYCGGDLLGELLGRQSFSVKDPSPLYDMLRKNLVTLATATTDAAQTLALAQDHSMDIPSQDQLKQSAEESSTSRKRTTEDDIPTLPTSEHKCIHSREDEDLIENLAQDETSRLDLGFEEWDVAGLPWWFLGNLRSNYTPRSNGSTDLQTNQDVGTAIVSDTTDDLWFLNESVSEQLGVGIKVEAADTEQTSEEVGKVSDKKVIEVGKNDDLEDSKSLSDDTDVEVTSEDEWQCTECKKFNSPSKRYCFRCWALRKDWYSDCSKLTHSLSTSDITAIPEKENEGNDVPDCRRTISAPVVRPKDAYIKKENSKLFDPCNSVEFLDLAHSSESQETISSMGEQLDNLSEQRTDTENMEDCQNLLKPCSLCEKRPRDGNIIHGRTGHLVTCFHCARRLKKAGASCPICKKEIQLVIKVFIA
Target sequence (Q00987 whole entry, looked up): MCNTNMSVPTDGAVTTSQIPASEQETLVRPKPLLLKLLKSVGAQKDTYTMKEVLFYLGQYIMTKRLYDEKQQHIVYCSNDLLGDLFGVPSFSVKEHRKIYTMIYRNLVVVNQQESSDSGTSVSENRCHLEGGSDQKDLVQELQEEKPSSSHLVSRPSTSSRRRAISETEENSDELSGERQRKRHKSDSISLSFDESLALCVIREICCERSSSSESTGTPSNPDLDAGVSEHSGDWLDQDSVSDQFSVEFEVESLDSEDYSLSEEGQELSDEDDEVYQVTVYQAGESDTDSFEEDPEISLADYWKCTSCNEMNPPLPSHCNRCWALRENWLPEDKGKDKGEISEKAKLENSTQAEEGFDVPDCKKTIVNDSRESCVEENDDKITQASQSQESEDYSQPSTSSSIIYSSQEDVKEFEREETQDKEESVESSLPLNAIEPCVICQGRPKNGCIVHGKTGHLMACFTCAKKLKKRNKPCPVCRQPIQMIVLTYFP
MPTP block – mitochondrial permeability transition pore inhibitors, primary screen, biochemical, isolated mouse mitochondria, absorbance; 360,000 compounds, 1.4% hits; AID 602449, 2012; inhibition, % at 10 µM; Ca2+ swelling absorbance, 30 min;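 active = inhibition of 50% or more, scaled per plate between neutral and stimulator controls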;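 note: 0% = DMSO wells given calcium and 100% = 1 mM EGTA wells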
SKKanGAS inh – S. pyogenes SKKanGAS growth inhibitors in kanamycin, primary screen, streptokinase expression inhibitor project, SKKanGAS strain, BacTiter-Glo luminescence | 6 h | inhibition, % at 7.5 µM | 300,000 compounds, 1.3% hits | AID 1662, 2009;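 active = mean replicate score, as percent of positive control median, at least 50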;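 note: strain carries kanamycin resistance gene driven by streptokinase promoter and grows in 40 µg/ml kanamycin; loss of luminescence reflects streptokinase promoter inhibition or plain growth inhibition; 0% = median of DMSO wells and 100% = positive control at its reference dose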
CSC inhib – cancer stem cell viability inhibitors, primary screen, luminescence; AID 2717, 2010; inhibition, % at 7.5 µM; cancer stem cell-like cells viability; 300,000 compounds, 1.1% hits; in the data active = inhibition above about 75%; tested in HMLE shEcad cells
Beta cell apopt – inhibitors of cytokine-induced beta cell apoptosis, primary screen, luminescence | INS-1E cytokine-induced death, ATP luminescence, 48 h; percent of positive-control rescue, neutral wells zero | AID 435005, 2010 | 300,000 compounds, 0.8% hits | protection from apoptosis, % (concentration not given with the values);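 active = Every replicate reaches about 75%, or at least half do and their mean reaches it too, limit read from the data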;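 note: 0% = cytokine-treated negative control wells and 100% = positive control rescue; higher means more ATP so stronger rescue from cytokine killing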
Mdm2 MdmX conf – Mdm2-MdmX complex disruptors, retested hits, confirmation, luminescence, single concentration. shares compounds with Mdm2 MdmX PPI. Mdm2-MdmX binding, luminescent assay. inhibition, % at 8 µM. 10,000 compounds, 55% hits. AID 489028, 2010; in the data active = inhibition above about 40%
Full FLuc ctr – full-length luciferase signal inhibition, confirmation, counter-screen for Mdm2/MdmX interaction inhibitor project, cell-based, single concentration, SaOS-2; SaOS-2 full-length luciferase counterscreen, luminescence; inhibition, % at 8 µM; shares compounds with Mdm2 MdmX PPI; 6,200 compounds, 77% hits;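 active = mean inhibition at 8 µM reaching about 37%, which flags the compound as non-specific, limit read from the data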;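 note: p53-null SaOS-2 cells with luciferase driven by a doxycycline-inducible promoter; compound on cells about two nights before reading with doxycycline added after day one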
Active calls of the source: *; ? = inconclusive; · = no result given. Only some compounds are listed: those with a hit (about 6.9% of all), similar ones and a draw of the others.

SMILES	NR3A LBD binder	Mdm2 MdmX PPI	MPTP block	SKKanGAS inh	CSC inhib	Beta cell apopt	Mdm2 MdmX conf	Full FLuc ctr
O=C(CCC1COc2ccccc2O1)Nc1ccc(Cl)cn1 (stereo not given)	12*	67*	0	·	61	-8	45*	84*
CCOC(=O)C1CCN(c2nc3cc(OC)ccc3cc2C#N)CC1	3	4	-2	-1	1	-6	·	·
CSc1nccc(-c2nn(-c3ccc(C)cc3)ccc2=O)n1	0	51*	-1	-5	50	2	73*	59*
Oc1ccc(N=Nc2ccc3c(c2)OCCO3)c2ncccc12	-5	98*	7	89*	98*	96*	87*	26
Oc1c(C(Nc2cccc(C(F)(F)F)c2)c2cccnc2)ccc2cccnc12 (stereo not given)	-9	21	0	?	33	5	·	·
O=C(CCN1C(=O)/C(=C\c2ccccc2)SC1=S)N1CCCCC1	-4	57*	1	0	-4	-96	72*	61*
COc1ccc(S(=O)(=O)Nc2cccc(-c3ccc4nncn4n3)c2)cc1F	1	50*	2	2	54	-2	66*	61*
N#Cc1cccc(NC(=O)CSc2ccc3c4c(cccc24)C(=O)c2ccccc2-3)c1	5	·	3	0	-11	-9	·	·
O=C(COC(=O)c1ccc(Cl)c(S(=O)(=O)N2CCOCC2)c1)Nc1ccc2[nH]c(=O)[nH]c2c1	-1	-9	0	·	-5	0	·	·
O=[N+]([O-])c1ccc(COc2ccc(-c3[nH]ncc3-c3ccc(Cl)cc3)c(O)c2)cc1	35*	82*	15	95*	82*	17	51*	43*
Cc1ccc(OCC(=O)NC2CCSc3ccccc32)cc1 (stereo not given)	-1	-9	1	9	-5	0	·	·
CN(CC(=O)Nc1c(Cl)cccc1Cl)C(=O)Cc1ccc2c(c1)CCC2	0	41	-1	-6	-17	-6	·	·
COc1ccc(-c2cc(C#N)nc(N3CCN(C)CC3)n2)cc1	0	2	0	-4	3	-2	·	·
Cc1cc(NC(=O)CSc2nc3cc(Cl)ccc3s2)no1	0	9	-4	-2	-7	-4	·	·
O=C(CCN1C(=O)S/C(=C\c2ccccc2)C1=O)Nc1ccc(S(=O)(=O)Nc2nccs2)cc1	8	16	3	14	-7	-4	·	·
Cc1cc(NO)c(C(C)C)cc1N=O	-2	60*	4	-3	2	0	36	·
COc1ccc(N2CCN(CCNS(=O)(=O)c3ccc(C)cc3)CC2)cc1	0	-4	0	-3	·	1	·	·
CC(=O)Nc1ccc(NC(=O)CSc2nc3ccccc3o2)cc1	-9	-13	0	7	·	0	·	·
O=C(C1CCN(Cc2ccc(Cl)cc2)CC1)N1CCN(C(c2ccccc2)c2ccccc2)CC1	-2	56*	1	11	64	33	25	·
CC(C)C(=O)NC(c1ccccc1)c1cc([N+](=O)[O-])c2cccnc2c1O (stereo not given)	-5	81*	1	84*	147*	91*	72*	42*
O=C(NCCc1ccccc1)c1ccc2c(c1)OCCO2	0	84*	-1	-1	3	3	85*	28
Cc1cc(NC(=O)COC(=O)c2ccccc2S(=O)(=O)N(C)c2ccccc2)no1	-2	96*	2	-5	27	-10	72*	43*
CCCCCn1nc(C(=O)N2CCc3ccccc32)c2ccccc2c1=O	3	19	0	·	-3	-1	·	·
COc1ccc(Cn2c(=O)[nH]c3cc(C(=O)N4CCN(c5ccc(OC)cc5)CC4)ccc3c2=O)cc1	-2	21	1	7	-10	-2	·	·
Cc1ccc(N2C(=O)CCC2(C(N)=O)c2ccccc2)cc1 (stereo not given)	-6	30	-1	-2	-6	0	·	·
SMILES	NR3A LBD binder	Mdm2 MdmX PPI	MPTP block	SKKanGAS inh	CSC inhib	Beta cell apopt	Mdm2 MdmX conf	Full FLuc ctr
CC(C)n1c(SCC(=O)NC2CCCCC2)nnc1-c1ccco1	-2	3	-1	-12	-2	3	·	·
CN1CCN(c2ccc(Cl)cc2NC(=O)/C=C/c2ccc(F)cc2)CC1	1	52*	2	-8	6	2	14	·
CCc1nc2c(OCc3cccc(Cl)c3)cccn2c1N(C)C(=O)CC(C)C	·	·	-1	·	·	·	·	·
O=C(COC(=O)Cc1ccc(Br)cc1)NCc1ccccc1	·	·	0	·	·	·	·	·
COc1cccc(CN2CCC(N(CCc3ccccc3)Cc3ccccc3)CC2)c1OC	0	61*	4	-4	77*	113*	28	·
COc1ccc(-c2nc(CSCC(=O)NCCCN3CCCC3=O)c(C)o2)cc1OC	-1	-7	-2	-1	0	5	·	·
Cc1ccc(C(=O)C(C)Oc2ccc3ccc(=O)oc3c2)cc1 (stereo not given)	1	18	0	-9	1	-7	·	·
C[C@@]12CCC=C[C@H]1[C@H](c1ccc3ccccc3c1/C=C/c1ccccc1)N(Cc1ccccc1)C2=O	-2	65*	2	28	66	13	15	·
Cc1ccc(NC(=O)CCc2c[nH]c3ccccc23)nc1	1	83*	1	0	·	·	73*	52*
NC(=O)C(=O)N/N=C/c1c[nH]c2ccc(Br)cc12	-6	15	1	-3	-2	-8	·	·
COC(=O)c1cc(=O)n(Cc2ccc(OC)c(OC)c2)c(=Nc2ccc(F)cc2)s1	-3	76*	2	8	97*	-15	33	98*
COc1cc(/C=C2\SC(=S)N(CCC(=O)N3CCCCC3)C2=O)cc(OC)c1OC	1	68*	0	1	·	-50	43*	63*
Cc1cccc(CCNC(=O)Cn2ncc3c([nH]c4ccccc43)c2=O)c1	1	24	-4	-14	12	4	·	·
O=C(CSc1ccccc1)Nc1nccs1	-9	-27	1	-10	·	-3	·	·
